# Unmarked numbers belong to inactive results. For some assays here: Measured potencies and affinities stand elsewhere. Calls of active or inactive are those of the source. Unless noted, how the calls were made is not given here.
# What was measured:
# [1] = antimalarial activity against Dd2 strain (AID 2302;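 active means growth inhibition above 50% at the single 2 µM test dose, taken to imply half-maximal potency below 2 µM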;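 further: 0% = DMSO untreated growth and 100% = chloroquine plus artemisinin killed control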); conditions: P. falciparum Dd2 in RBCs, LDH growth readout, 72 h; at 2 µM; active compounds read high
# [2] = HepG2 cytotoxicity, primary screen, cytotoxicity control for P. falciparum antimalarial project, cell-based, ATP luminescence (AID 2303;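 active means inhibition above 50%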;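 further: 0% = DMSO wells and 100% = digitonin-killed cells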); conditions: HepG2 viability, 24-48 h, at 10 µM, active compounds read high
# [3] = biological target: L-lactate dehydrogenase (Plasmodium falciparum (isolate CDC / Honduras)) (UniProt Q27743); assay: PfLDH activity inhibition – cell lysate, 3D7 strain, counter-screen for P. falciparum growth inhibition project (AID 2304);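 further: 0% = vehicle and 100% = reference inhibitor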; conditions: P. falciparum 3D7 crude extract, LDH APAD/NBT absorbance; at 2 µM; active compounds read high
# [4] = inhibition of 3D7 malaria parasite growth – strain 3D7 (AID 2306);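 further: 0% = DMSO wells and 100% = chloroquine plus artemisinin control wells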; conditions: P. falciparum 3D7 erythrocytic growth, LDH absorbance, 72 h; at 2 µM; active compounds read high
# [5] = biological target: Calcium-dependent protein kinase 1 (Plasmodium falciparum (isolate 3D7)) (UniProt P62344); assay: PfCDPK1 kinase inhibitors, biochemical, TCAMS library (AID 1159585; cut-off not given, nearly all actives have IC50 up to about 0.98 µM;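 further: inhibitors leave more ATP so luminescence rises with inhibition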); conditions: recombinant PfCDPK1, Kinase-Glo ATP depletion luminescence
# [6] = biological target: Plasmodium falciparum protein kinase 6 (PK6, PF3D7_1337100) (UniProt Q8IDW1); assay: PfPK6 kinase inhibitors, biochemical, TCAMS library (AID 1159586); conditions: recombinant PfPK6, Kinase-Glo ATP depletion luminescence
# [7] = biological target: Protein kinase 7 (PK7), Plasmodium falciparum 3D7 (PF3D7_0213400) (UniProt Q7YTF7); assay: inhibition of Plasmodium PK7 catalytic activity – biochemical, TCAMS antimalarial set, Kinase-Glo luminescence (AID 1159587); conditions: recombinant PfPK7, Kinase-Glo ATP depletion luminescence
# [8] = biological target: Calcium-dependent protein kinase 4 (Plasmodium falciparum (isolate 3D7)) (UniProt Q8IBS5); assay: PfCDPK4 kinase inhibitors, biochemical, TCAMS library (AID 1159588; cut-off not given, nearly all actives have IC50 up to about 0.91 µM); conditions: recombinant PfCDPK4, Kinase-Glo ATP depletion luminescence
# Calcium-dependent protein kinase 4 (Plasmodium falciparum (isolate 3D7)), sequence (Q8IBS5 whole entry, looked up): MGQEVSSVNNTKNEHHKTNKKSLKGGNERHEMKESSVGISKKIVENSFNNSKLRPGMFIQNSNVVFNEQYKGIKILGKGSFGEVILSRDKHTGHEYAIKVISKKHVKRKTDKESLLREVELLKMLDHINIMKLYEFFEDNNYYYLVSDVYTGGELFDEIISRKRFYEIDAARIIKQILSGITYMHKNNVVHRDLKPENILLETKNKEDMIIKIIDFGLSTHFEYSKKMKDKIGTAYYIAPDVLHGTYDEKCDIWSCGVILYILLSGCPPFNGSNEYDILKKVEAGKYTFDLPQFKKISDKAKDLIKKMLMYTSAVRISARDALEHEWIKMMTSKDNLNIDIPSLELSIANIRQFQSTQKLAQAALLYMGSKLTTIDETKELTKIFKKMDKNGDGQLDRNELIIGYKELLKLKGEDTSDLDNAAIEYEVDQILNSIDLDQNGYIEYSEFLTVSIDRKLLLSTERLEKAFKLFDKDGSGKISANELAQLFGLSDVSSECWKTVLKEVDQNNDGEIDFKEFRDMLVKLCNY
# L-lactate dehydrogenase (Plasmodium falciparum (isolate CDC / Honduras)), sequence (Q27743 whole entry, looked up): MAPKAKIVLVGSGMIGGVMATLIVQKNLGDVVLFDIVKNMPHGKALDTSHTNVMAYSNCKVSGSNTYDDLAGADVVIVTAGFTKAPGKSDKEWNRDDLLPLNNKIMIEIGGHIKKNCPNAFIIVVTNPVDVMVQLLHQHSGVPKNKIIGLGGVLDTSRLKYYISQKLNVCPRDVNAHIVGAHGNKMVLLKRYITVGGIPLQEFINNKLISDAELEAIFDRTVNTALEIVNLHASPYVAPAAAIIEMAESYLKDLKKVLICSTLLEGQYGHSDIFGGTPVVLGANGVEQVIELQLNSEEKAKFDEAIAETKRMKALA
# Calcium-dependent protein kinase 1 (Plasmodium falciparum (isolate 3D7)), sequence (P62344 whole entry, looked up): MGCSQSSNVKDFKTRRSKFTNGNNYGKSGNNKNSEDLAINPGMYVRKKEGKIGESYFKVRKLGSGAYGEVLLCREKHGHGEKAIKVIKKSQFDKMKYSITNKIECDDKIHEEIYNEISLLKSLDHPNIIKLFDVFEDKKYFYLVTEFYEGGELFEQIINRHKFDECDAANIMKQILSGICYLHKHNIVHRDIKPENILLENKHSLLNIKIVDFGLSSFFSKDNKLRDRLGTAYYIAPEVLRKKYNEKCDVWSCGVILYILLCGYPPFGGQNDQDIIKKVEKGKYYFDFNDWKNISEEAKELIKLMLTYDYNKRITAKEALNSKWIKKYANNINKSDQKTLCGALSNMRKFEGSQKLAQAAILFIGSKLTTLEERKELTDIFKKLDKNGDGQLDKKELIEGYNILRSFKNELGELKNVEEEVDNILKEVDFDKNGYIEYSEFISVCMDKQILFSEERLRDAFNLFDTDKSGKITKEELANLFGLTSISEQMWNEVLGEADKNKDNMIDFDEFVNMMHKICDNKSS
# Protein kinase 7 (PK7), Plasmodium falciparum 3D7 (PF3D7_0213400), sequence (Q7YTF7 1-343): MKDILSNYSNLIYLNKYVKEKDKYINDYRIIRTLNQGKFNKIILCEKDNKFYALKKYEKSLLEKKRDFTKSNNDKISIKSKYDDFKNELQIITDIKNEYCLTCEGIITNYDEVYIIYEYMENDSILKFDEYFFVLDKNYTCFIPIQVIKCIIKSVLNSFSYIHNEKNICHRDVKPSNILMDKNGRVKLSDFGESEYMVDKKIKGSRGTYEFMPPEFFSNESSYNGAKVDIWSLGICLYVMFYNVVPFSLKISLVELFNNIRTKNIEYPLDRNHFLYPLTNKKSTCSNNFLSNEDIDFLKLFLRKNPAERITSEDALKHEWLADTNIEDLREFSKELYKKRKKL
# Plasmodium falciparum protein kinase 6 (PK6, PF3D7_1337100), sequence (Q8IDW1 1-305): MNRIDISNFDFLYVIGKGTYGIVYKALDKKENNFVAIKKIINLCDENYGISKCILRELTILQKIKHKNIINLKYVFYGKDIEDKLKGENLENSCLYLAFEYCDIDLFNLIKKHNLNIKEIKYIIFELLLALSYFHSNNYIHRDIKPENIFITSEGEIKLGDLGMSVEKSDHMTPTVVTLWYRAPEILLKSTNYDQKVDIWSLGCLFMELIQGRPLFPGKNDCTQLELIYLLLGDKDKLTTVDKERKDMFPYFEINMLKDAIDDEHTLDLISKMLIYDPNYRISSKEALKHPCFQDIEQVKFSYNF
SMILES,growth inhibition [1],inhibition [2],inhibition [3],growth inhibition [4],outcome [5],outcome [6],outcome [7],outcome [8]
CN(C)CCNC(=O)[C@H](Cc1ccccc1)NC(=O)c1ccc(O)c(-c2ccc(Cl)c(Cl)c2)c1,0%,-1%,-6%,98% (active),inactive,inactive,inactive,inactive
COc1ccc(NC(=O)Nc2cc(C)nc3ccccc23)cc1Cl,49%,4%,-2%,104% (active),inactive,inactive,inactive,inactive
c1cc(CN2CCCCC2)cc(-c2cccc(-c3nc4ccccc4[nH]3)c2)c1,37%,39%,0%,100% (active),inactive,inactive,inactive,inactive
CN1CCC(c2cc3c(cc2Br)CCN3C(=O)Nc2ccc(-c3ccncc3)c(Cl)c2)CC1,-1%,26%,-1%,91% (active),inactive,inactive,inactive,inactive
Cc1c(-c2cccc(CNCCc3ccc(Cl)cc3)c2)cnc(N)c1C,30%,9%,-5%,87% (active),inactive,inactive,inactive,inactive
O=[N+]([O-])c1ccc2nc(Nc3cccc(C(F)(F)F)c3)c(Nc3cccc(C(F)(F)F)c3)nc2c1,99% (active),-2%,-4%,101% (active),inactive,inactive,inactive,inactive
COc1cc(NCCCCNc2ccc(Cl)c(Cl)c2)nc2ccccc12,68% (active),22%,2%,100% (active),inactive,inactive,inactive,inactive
Cc1cccc2[nH]c(-c3ccc(-c4cccc(CN5CCC(N)C5)c4)s3)nc12 (stereo not given),78% (active),16%,1%,95% (active),inactive,inactive,inactive,inactive
Cc1cnc(NCC2CCCCC2)nc1N[C@@H](CO)C(=O)Nc1ccccc1,56% (active),-1%,-3%,83% (active),inactive,inactive,inactive,inactive
COc1ccccc1Oc1c(N(C)S(=O)(=O)c2ccc(C(C)C)cc2)nc(C(F)(F)F)nc1N(C)S(=O)(=O)c1ccc(C(C)C)cc1,98% (active),4%,-6%,94% (active),inactive,inactive,inactive,inactive
Cc1cc(=O)c(-c2ccc(Sc3ccc(Cl)cc3)cc2)c(C)[nH]1,84% (active),-3%,-7%,92% (active),inactive,inactive,inactive,inactive
NC1CCN(Cc2cccc(-c3ccc(-c4nc5ccccc5[nH]4)cc3)c2)C1 (stereo not given),58% (active),24%,-7%,100% (active),inactive,inactive,inactive,inactive
CCCCNC(=O)c1cc(CNC2CCCCC2)ccc1-c1cccc(CNCc2ccc(-c3ccccc3)cc2)c1,85% (active),100% (active),0%,100% (active),inactive,inactive,inactive,inactive
CC(CON1C(N)=NC(N)=NC1(C)C)Cc1ccc(Cl)cc1Cl (stereo not given),97% (active),61% (active),2%,92% (active),inactive,inactive,inactive,inactive
Cc1ccc(F)c(OC2CCN(c3ccc(C(=O)NC4CC4)cn3)CC2)c1,72% (active),10%,-2%,92% (active),inactive,inactive,inactive,inactive
O=C1CCCN1CCCNCc1ccc(-c2ccc(-c3nc4ccc(C(F)(F)F)cc4[nH]3)s2)cc1,96% (active),9%,-4%,100% (active),inactive,inactive,inactive,inactive
Cc1cccc(Cn2c(Cc3ccccc3)nnc2Sc2ccc([N+](=O)[O-])c(C#N)c2)c1,3%,17%,-2%,91% (active),inactive,inactive,inactive,inactive
COc1ccccc1-n1ccnc1SCC(=O)Nc1cc(C(F)(F)F)ccc1Cl,97% (active),-2%,2%,97% (active),inactive,inactive,inactive,inactive
CCCC(C)Nc1nc(C)cc(NCCC(=O)Nc2ccc(OC)cc2)n1 (stereo not given),2%,12%,-1%,97% (active),inactive,inactive,inactive,inactive
NC(N)=Nc1ccc(OCCCCCOc2ccc(N=C(N)N)cc2Br)c(Br)c1,95% (active),27%,0%,92% (active),inactive,inactive,inactive,inactive

SMILES,growth inhibition [1],inhibition [2],inhibition [3],growth inhibition [4],outcome [5],outcome [6],outcome [7],outcome [8]
COc1ccc(C(O)CNC(C)CCc2ccccc2)cc1C(F)(F)F (stereo not given),100% (active),3%,1%,99% (active),inactive,inactive,inactive,inactive
CC(C)NCc1ccc(OCc2cccc(COc3ccc(CNC(C)C)cc3I)c2)c(I)c1,92% (active),100% (active),6%,101% (active),inactive,inactive,inactive,inactive
CC(C)(C)c1ccc(CN2CCCCC(NC(=O)c3cc(-c4cccc(Cl)c4)cs3)C2)cc1 (stereo not given),60% (active),11%,1%,96% (active),inactive,inactive,inactive,inactive
Nc1c(Cl)cc(C(O)CNCCCCCCCCCc2ccccn2)cc1Cl (stereo not given),83% (active),9%,2%,98% (active),inactive,inactive,inactive,inactive
CCc1cn2c3c(cc(C(=O)N[C@@H](Cc4cccc(Cl)c4)[C@H](O)CNC4CCCCC4)cc13)N(C)S(=O)(=O)CC2,98% (active),12%,2%,97% (active),inactive,inactive,inactive,inactive
CN(C(=O)/C=C/c1cc(C(F)(F)F)ccc1F)C1CCN(CCCCCNC(=O)/C=C/c2ccc(Cl)c(Cl)c2)C1 (stereo not given),1%,16%,-3%,93% (active),inactive,inactive,inactive,inactive
Cc1[nH]c(C)c(-c2ccc(OCCOc3ccc(C(F)(F)F)cn3)cc2)c(=O)c1Br,97% (active),25%,3%,97% (active),inactive,inactive,inactive,inactive
CC(C)c1ccc(CN2CCC(NC(=O)c3ccc(-c4cccc(Cl)c4)s3)CC2)cc1,6%,50% (active),3%,82% (active),inactive,inactive,inactive,inactive
Cc1cccc2[nH]c(-c3cccc(-c4ccc(NC(=O)CS(C)(=O)=O)cc4)c3)nc12,8%,3%,-8%,85% (active),inactive,inactive,inactive,inactive
O=C(N[C@@H](Cc1ccccc1)C(=O)O)c1cc(-c2ccc(F)cc2)no1 (tested in a mixture with another compound),49%,-2%,-3%,96% (active),inactive,inactive,inactive,inactive
N#Cc1ccc(-c2ccc(C(=O)Nc3ccc4c(c3)CCN(C3CCC3)CC4)nc2)cc1,63% (active),21%,0%,99% (active),inactive,inactive,inactive,inactive
O=C(/C=C/c1ccc(Cl)c(Cl)c1)NCCCCCCN1CCN(C(=O)Nc2cccc(Cl)c2)CC1,2%,33%,-3%,85% (active),inactive,inactive,inactive,inactive
CCNc1cc(C(=O)N[C@@H](Cc2ccccc2)[C@H](O)CNC(CC)c2cccc(Cl)c2)cc(N2CCCC2=O)c1 (stereo not given in full),99% (active),12%,-1%,97% (active),inactive,inactive,inactive,inactive
C[C@H](Cc1ccc(OCCCCCCOc2ccc(C[C@@H](C)N[C@H](C)c3ccccc3)cc2)cc1)NC[C@H](O)c1cccc(Cl)c1,98% (active),99% (active),-4%,99% (active),inactive,inactive,inactive,inactive
NC1=NC(c2ccccc2)(c2ccccc2)C(=O)N1Cc1ccc(-c2ccncc2)cc1,74% (active),20%,5%,96% (active),inactive,inactive,inactive,inactive
NOCCCOc1ccccc1,-4%,20%,-4%,100% (active),inactive,inactive,inactive,inactive
O=C(Nc1ccc2nc(-c3ccccc3)[nH]c2c1)c1cc(-c2ccc3c(c2)OCCO3)n[nH]1,75% (active),58% (active),-2%,100% (active),inactive,inactive,inactive,inactive
CC(=O)Nc1cccc(C(=O)Nc2ccc(-c3cccc(-c4nc5ccc(C(F)(F)F)cc5[nH]4)c3)cc2)c1,85% (active),81% (active),2%,101% (active),inactive,inactive,inactive,inactive
CC(C)CNC(=S)N1CCCN(c2nc3ccc(Cl)cc3s2)CC1,11%,28%,-3%,95% (active),inactive,inactive,inactive,inactive
CC(C)C[C@H](NC(=O)c1cc2ccccc2s1)C(=O)N[C@H]1CCN(Cc2ccc(OC3CCN(C)C3)c(Cl)c2)C1 (stereo not given in full),65% (active),68% (active),2%,97% (active),inactive,inactive,inactive,inactive

# Source: PubChem BioAssay
